Assay outcomes (PubChem BioAssay)
Hits are enriched below; roughly 2.8% of the tested compounds scored in any of these assays.
ERb SRC1 inh = inhibitors of ERβ-SRC1 coactivator interaction, primary screen, biochemical, TR-FRET, ERβ LBD, SRC-1 peptide | AID 633, 2007 | Estrogen receptor beta (Homo sapiens), Q92731 | 86,000 tested, 1.3% active | TR-FRET ER-beta LBD / SRC1-Cy5 peptide binding; receptor agonist-loaded with 1 µM estradiol | inhibition, % at 25.6 µM;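 active = compounds whose percent inhibition of the receptor-coactivator binding signal exceeds about 50% in the single-dose screen, limit read from the data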;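 also: 0% = receptor plus peptide wells without compound and 100% = peptide-only wells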
ERa coact inh = ERα–SRC-1 coactivator interaction inhibitors, primary screen, biochemical, TR-FRET, ERα LBD, estradiol-bound | Estrogen receptor (Homo sapiens), P03372 | TR-FRET ER-alpha LBD / SRC-1 peptide | inhibition, % at 25.6 µM | 86,000 tested, 1.7% active; in the data active = inhibition above about 50%;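 also: 0% = receptor plus peptide control and 100% = peptide only without receptor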
ERa SRC1 pot = enhancers of ERα–SRC-1 coactivator binding, primary screen, biochemical, TR-FRET, ERα LBD, low estradiol; Estrogen receptor (Homo sapiens), P03372; TR-FRET ERalpha-LBD/SRC-Cy5 coactivator binding, 2 h; 100 = basal binding, no effect; coactivator binding (% of control), % at 25.6 µM; 86,000 tested, 1.3% active; AID 639, 2007; in the data active = activity above about 200%;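 also: binding measured in presence of low estradiol as agonist stimulus; 0% = peptide alone without receptor and 100% = receptor with peptide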
MRP reversal = reversal of MRP1-mediated doxorubicin resistance, primary screen, H69AR cells, doxorubicin co-treatment. H69AR cells + 2 uM doxorubicin, CellTiter-Glo, 72 h. differential viability (reversal), % at 10 µM. 85,000 tested, 0.04% active. AID 602, 2007;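 active = viability drop by adding the cancer drug above about 55%, with treated viability meeting a 40% cutoff, limit read from the data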;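 also: viability without doxorubicin minus viability with 2 µM doxorubicin for each compound; larger differential means the compound sensitizes cells more to doxorubicin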
MRP-1 activ = H69AR viability gain despite doxorubicin, primary screen, MRP-1 activator project, H69AR cells, CellTiter-Glo; 140,000 tested, 0.61% active; viability rescue; AID 799, 2007; viability increase, % at 10 µM;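 active = viability gain under doxorubicin at or above a set limit, the compound median plus 3 SD, cut at about 4.7% in these data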;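 also: MRP-1 overexpressing cells given doxorubicin 25 µM after compound pretreatment; 18-22 h compound pretreatment then 72 h with doxorubicin before readout; 0% = doxorubicin-only wells and 100% = vehicle-treated cells without doxorubicin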
Smad3 FoxH1 inh = Smad3/FoxH1 peptide binding inhibitors, primary screen, biochemical, TR-FRET. Mothers against decapentaplegic homolog 3 (Homo sapiens), P84022. TR-FRET Smad3/Dy647-FoxH1 peptide binding, europium anti-His. inhibition, % at 25 µM. 88,000 tested, 0.29% active;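 active = compounds that reduce the energy-transfer binding signal between the protein and its labelled peptide by more than half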;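 also: 0% = Smad3 plus labelled peptide maximal FRET and 100% = peptide-only background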
Target sequence (P84022 whole entry, looked up): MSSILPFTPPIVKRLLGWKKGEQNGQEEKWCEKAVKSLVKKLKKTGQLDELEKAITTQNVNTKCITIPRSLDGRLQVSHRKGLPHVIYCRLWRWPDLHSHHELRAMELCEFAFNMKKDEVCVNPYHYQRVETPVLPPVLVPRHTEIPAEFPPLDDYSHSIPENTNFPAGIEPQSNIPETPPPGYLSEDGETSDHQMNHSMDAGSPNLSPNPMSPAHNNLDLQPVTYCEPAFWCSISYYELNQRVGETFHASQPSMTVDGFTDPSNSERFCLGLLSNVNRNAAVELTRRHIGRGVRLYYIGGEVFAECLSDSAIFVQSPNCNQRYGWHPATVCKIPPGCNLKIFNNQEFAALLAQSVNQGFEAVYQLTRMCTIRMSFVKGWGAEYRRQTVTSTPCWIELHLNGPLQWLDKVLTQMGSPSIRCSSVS
* = called active by the depositor; . = no result shown; [ ] = remark or other dose.

SMILES | ERb SRC1 inh | ERa coact inh | ERa SRC1 pot | MRP reversal | MRP-1 activ | Smad3 FoxH1 inh
O=C(O)c1c[nH]c2c(C(F)(F)F)cccc2c1=O | -8 | -2 | 88 | -6 | 0 | 13
COc1cccc(/C=N/NC(=O)CNC(=O)C2COc3ccccc3O2)c1O (stereo not given) | . | . | . | . | 9.6* | .
COc1ccc(OC)c2sc(NC(=O)C3=COCCO3)nc12 | -7 | -3 | 106 | -4 | -1 | 3
Cc1cc(NC(=O)CSc2cn(CCNC(=O)c3ccc(Cl)cc3)c3ccccc23)no1 | 44 | 70* | 58 | 6 | 1 | -9
N=C(N)SCCc1ccncc1 | . | . | . | . | . | 28
CCSC(SCC)[C@H](O)[C@@H](O)[C@H](O)[C@H](O)CO | 1 | -6 | 775*[fluorescence artefact?] | 3 | 1 | 10
COc1ccc(CN2CCn3ncc(C(=O)Nc4cc(C)cc(C)c4)c3C2=O)cc1 | 5 | 15 | 252*[fluorescence artefact?] | -7 | -3 | -9
CCOc1ccc2nc3c(cc2c1)CN(CCOC)C(=NCCOC)S3 | 33 | 43 | 483*[fluorescence artefact?] | -13 | -2 | -117
NC1C2CN(c3nc4c(cc3F)c(=O)c(C(=O)O)cn4-c3ccc(F)cc3F)CC12 (stereo not given) | . | . | . | . | 6.6* | .
CC(C)COC(=O)c1nnsc1NC(=O)Nc1ccccc1 | 61* | 64*[fluorescence artefact?] | 113 | -11 | 0 | 6
Cc1ccc(-c2nnc(SCC(=O)Nc3ccc4c(c3)oc3ccccc34)n2C)c(Cl)c1 | 1 | 5 | 103 | -6 | 0 | -1
COc1ccc(C)cc1S(=O)(=O)N(CC(=O)O)c1ccc(F)cc1 | -6 | -6 | 114 | -5 | -2 | 1
CCOc1cc(N2CCOCC2)c(OCC)cc1NC(=O)c1cc(-c2ccco2)nc2ccccc12 | 39 | 75* | 120 | -3 | -4 | 13
C[C@]12CC[C@@H]3c4ccc(O)cc4C(=O)C[C@H]3[C@@H]1CC[C@@H]2O | 1 | 3 | 705* | -14 | . | 5
CCOC(=O)N1CCC(Nc2c(OCC)c(=O)c2=O)CC1 | 5 | 3 | 113 | 6 | 0 | 6
Cc1ccc2nc(-c3cccc(-c4nc5ccc(C)cc5o4)n3)oc2c1 | 12 | 7 | 248*[fluorescence artefact?] | 0 | . | -8
COc1ccc2c(c1)c1nc3ccccc3nc1n2CCCN1C(=O)c2ccccc2C1=O | . | . | . | . | 0 | .
NNC(=O)CNC(c1ccccc1)c1cc(Br)ccc1NC(=O)c1cccc(Cl)c1 (stereo not given) | . | . | . | . | 11* | .
CNc1oc(-c2ccccc2Cl)nc1P(=O)(c1ccccc1)c1ccccc1 | . | . | . | . | 4.7* | .
Oc1c(C=C2N=c3ccccc3=N2)sc(=S)n1C1CCCC1 | . | . | . | . | -4 | .
C=CCn1cnc2c(c1=O)c1nc3ccccc3nc1n2/N=C/c1cc(OC)c(OC)c(OC)c1 | 10 | 16 | 91 | -12 | -5 | 5
Cc1ccc(C)c2[nH]c(=O)c(C(c3nnnn3Cc3ccco3)N3CCc4ccccc4C3)cc12 (stereo not given) | 31 | 19 | 220*[fluorescence artefact?] | 5 | -2 | 5
Cc1ccc(C(=O)CSc2nnc(-c3ccc4[nH]c(C)c(C)c4c3)o2)cc1C | . | . | . | . | -5 | .
Nc1ccccc1S[C@@H](C[N+](=O)[O-])c1ccc2c(c1)OCO2 | . | . | . | . | . | 22
O=C(Cn1cc(C(=O)c2ccco2)c2ccccc21)NC1CCCC1 | -1 | 2 | 554*[fluorescence artefact?] | 1 | -3 | 15
SMILES | ERb SRC1 inh | ERa coact inh | ERa SRC1 pot | MRP reversal | MRP-1 activ | Smad3 FoxH1 inh
COc1ccc(-c2nn(C)c(=O)c3ccccc23)cc1NC(=O)Cn1nc(-c2ccccc2)c2ccccc2c1=O | 2 | 13 | 290*[fluorescence artefact?] | 28 | -2 | -17
Cc1ccc(S(=O)(=O)N(C)C)cc1NC(=O)CSc1ncc(C(F)(F)F)cc1Cl | . | . | . | . | -2 | .
CC1=NN(c2ccc(C)c(C)c2)C(=O)C1C(c1cccc(O)c1)C1C(=O)N(c2ccc(C)c(C)c2)N=C1C (stereo not given) | . | . | . | . | -4 | .
CCc1ccccc1NC(=O)c1cnc2scc(C)n2c1=O | 11 | 10 | 216*[fluorescence artefact?] | -2 | -3 | 10
COc1ccc(Cc2nc3ccccc3n2CC(=O)N/N=C/c2ccc(C)cc2O)cc1OC | . | . | . | . | 3 | .
CCN(CC)c1nc(N)c2c(N)nc3c(c2c1C#N)CC(c1ccccc1)O3 (stereo not given) | -2 | -5 | 80 | -1 | -1 | -4
Cc1cc(C)nc(NN2C(=O)/C(=C/c3ccc(O)cc3)SC2=S)n1 | . | . | . | . | 7.8* | .
COc1ccccc1CNC(=O)c1ccc(OC(F)F)c(OC)c1 | . | . | . | . | -1 | .
O=C(C[C@@H]1C=Cc2ccccc2N1C(=O)c1ccccc1)c1ccccc1 | . | . | . | . | . | -2
Cn1c(=O)c(NCCc2ccccc2)c2c3c(cccc31)C(=O)c1ccccc1-2 | 7 | -4 | 97 | 64* | -4 | 11
N[C@@H](CNO)C(=O)O | . | . | . | . | . | -1
COc1ccccc1N1CCN(c2nnc(-c3ccc(F)cc3)c3ccccc23)CC1 | 13 | 14 | 102 | -7 | -5 | -24
O=S(=O)(c1ccc2ccccc2c1)N1CCN(S(=O)(=O)c2ccc3ccccc3c2)CC1 | . | . | . | . | . | 91*
CCOC(=O)C1CCCN(Cc2ccc(O)c(OC)c2)C1 (stereo not given) | -7 | -20 | 87 | -5 | -1 | 1
O=C(Nc1cc(N2CCOCC2)ncn1)Nc1cccc2ccccc12 | -17 | -25 | 116 | -16 | -3 | -7
c1ccc(-c2nc(N3CCN(c4ccccc4)CC3)nc(-n3ccnc3)n2)cc1 | 29 | 83*[fluorescence artefact?] | 185 | 25 | 0 | 3
Nc1nc(SCCC2CCCCC2)c2[nH]cnc2n1 | . | . | . | . | . | 12
Cc1nn(CC(=O)NCc2cccc3ccccc23)c(=O)c2ccccc12 | -9 | -27 | 257*[fluorescence artefact?] | -2 | -4 | -8
Cc1ccc(OCC(=O)N2CCN(c3nnc(-c4ccc(C)cc4)c4ccccc34)CC2)cc1 | -8 | 2 | 100 | 27 | -2 | 26
